From PubChem BioAssay AID602449 (Sanford-Burnham Center for Chemical Genomics, 2012) come the findings set out here.

As usually defined, the inhibition is the drop in the measured response relative to a control, in per cent.

Out of some 360,000 compounds screened, about 5,000 (1.4%) were called active. Shown is part of a subset that was picked to be rich in actives. Values without a mark were called inactive.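 Rule for the calls: active = inhibition of 50% or more, scaled per plate between neutral and stimulator controls; inactive = the rest.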

The nature of the assay: mitochondrial permeability transition pore inhibitors, primary screen, biochemical, isolated mouse mitochondria, absorbance (AID 602449).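 Note: 0% = DMSO wells given calcium and 100% = 1 mM EGTA wells.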 To be noted: Ca2+ swelling absorbance, 30 min, at 10 µM, stronger effect = higher value.
As for `COc1ccc(NC(=O)NCCN2CCN(c3ccc(C)cc3)CC2)c(Cl)c1`, the inhibition was 0.3%.

For `Cn1nnnc1SCC(=O)Nc1cccc(S(=O)(=O)N2CCCCC2)c1`, the inhibition was -0.1%.

As for `COCCNC(=O)Nc1ccc2nc(-c3ccco3)c(-c3ccco3)nc2c1`, the inhibition is 0.5%.

As to `CC(=O)c1c(C)[nH]c(C(=O)Nc2cc(S(=O)(=O)N(C)C)ccc2C)c1C`, the inhibition is -1.8%.

As for `CCOC(=O)N1CCN(C(=O)C2CCCN(c3ncnc4c3sc3cccc(F)c34)C2)CC1` (stereo not given), the inhibition was 20.7%.

Take `O=S(=O)(Nc1ccc(Cl)cn1)c1cnc(Cl)c(Br)c1`: the inhibition was 12.7%.

For `CCCc1cc(=O)n2[nH]c(C)c(-c3ccc(Cl)cc3)c2n1`, the inhibition is 1.2%.

Consider `Clc1ccccc1Nc1nc(NCc2cccs2)nc2ccsc12`, for which the inhibition is 3%.

Consider `Cc1ccc(S(=O)(=O)Nc2ccc3ncccc3c2)cc1`, for which the inhibition is 85% (active).

`O=C(Cc1ccsc1)N1CCN(S(=O)(=O)c2cc(C(F)(F)F)cc(C(F)(F)F)c2)CC1`: the inhibition is 53.1% (active).

For `COc1ccc(NS(=O)(=O)c2cc(NC(=O)COc3ccccc3F)ccc2OC)cc1`, the inhibition was 0.8%.

Turning to `O=C(NCc1ccccn1)c1cnc2sccn2c1=O`, the inhibition is -2.8%.

For `COc1ccc(CNC(=O)C(=O)N2CCC3(CC2)OCCN3S(=O)(=O)c2ccc(C)cc2)cc1`, the inhibition was 0.1%.

As for `CC1(C)CCSC(/C=C/c2ccccc2)=N1`, the inhibition is 1.3%.

Regarding `CCCOC(=O)CC1C(=O)NCCN1Cc1ccc(F)cc1` (stereo not given), the inhibition is 0.6%.

As for `COc1ccc(NC(=O)C(=O)NCC(c2ccco2)N2CCc3ccccc3C2)cc1` (stereo not given), the inhibition was 0.5%.

As to `O=C1NC[C@H](CCCCN2C[C@H](Cc3ccccc3)N(Cc3ccccc3)C(=O)C2=O)N(CCc2ccc(O)cc2)C1=O`, the inhibition was -0.9%.

`COc1ccc([N+](=O)[O-])cc1NCC(=O)c1ccc(C)cc1`: the inhibition was 0.6%.

For `O=C(CSc1ccc(-c2ccco2)nn1)NCc1ccc2c(c1)OCO2`, the inhibition is -0.3%.

Regarding `S=C(NCC1COc2ccccc2O1)Nc1ccc(Br)cc1` (stereo not given), the inhibition was 91.4% (active).

For `NC(=O)Cn1c(=O)oc2ccccc21`, the inhibition is -0.1%.

For the compound `COc1ccccc1Oc1ccc(S(=O)(=O)Nc2cccnc2)cc1`, the inhibition was 82.5% (active).

For `Cc1ccc(Nc2c3c(nc4ccccc24)CCC3)cc1`, the inhibition is 79.8% (active).

Consider `COc1ccc(N(Cc2ccc(N(C)C)cc2)C(=O)c2ccc(S(C)(=O)=O)cc2)cc1`, for which the inhibition was 0.5%.

Consider `CCCN(Cc1cc2cccc(C)c2[nH]c1=O)S(C)(=O)=O`, for which the inhibition is -1.3%.
